According to PubChem BioAssay AID1903 (Southern Research Specialized Biocontainment Screening …, 2009):
Screen size: about 310,000 compounds; about 1,200 (0.39%) were called active. The rule behind the calls is not given here. These entries were drawn from the full list. Entries with a potency or affinity are not part of this list.

The molecules below were run against Large T antigen (Simian virus 40) (UniProt P03070) (assay: SV40 large T antigen inhibitors, biochemical (AID 1903)). Settings: SV40 large T antigen ATPase/helicase inhibition assay; at 20 µM; active compounds read high.
Sequence of Large T antigen (Simian virus 40) (P03070 whole entry, looked up): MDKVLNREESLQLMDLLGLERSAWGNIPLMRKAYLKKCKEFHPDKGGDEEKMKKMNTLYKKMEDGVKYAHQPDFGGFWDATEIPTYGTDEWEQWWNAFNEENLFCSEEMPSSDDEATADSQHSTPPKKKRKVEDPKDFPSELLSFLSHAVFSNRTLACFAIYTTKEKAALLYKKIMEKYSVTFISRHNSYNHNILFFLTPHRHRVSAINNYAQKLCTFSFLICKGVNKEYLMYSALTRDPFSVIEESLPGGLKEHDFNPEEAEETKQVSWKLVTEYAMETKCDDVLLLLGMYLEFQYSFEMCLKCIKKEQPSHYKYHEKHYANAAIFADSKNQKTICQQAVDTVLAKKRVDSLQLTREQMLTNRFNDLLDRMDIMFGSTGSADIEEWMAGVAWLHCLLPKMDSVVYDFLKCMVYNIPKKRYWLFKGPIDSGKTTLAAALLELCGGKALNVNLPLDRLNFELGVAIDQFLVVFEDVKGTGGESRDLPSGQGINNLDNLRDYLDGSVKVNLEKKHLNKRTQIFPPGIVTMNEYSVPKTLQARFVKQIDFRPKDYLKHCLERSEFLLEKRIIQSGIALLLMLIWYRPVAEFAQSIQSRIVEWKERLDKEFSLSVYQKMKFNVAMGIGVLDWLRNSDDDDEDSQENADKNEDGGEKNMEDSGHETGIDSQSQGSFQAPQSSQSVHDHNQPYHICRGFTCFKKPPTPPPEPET

inhibition, inactive:
Cc1ccc(NC(=O)CN(C)S(=O)(=O)c2ccc3[nH]c(=O)oc3c2)c(C)c1 10.9%
CC1CC(C)CN(CC(=O)N2CCc3[nH]c4ccccc4c3C2)C1 (stereo not drawn) -3.87%
Cc1ccc(/C=C2\SC(=S)N(C3CCS(=O)(=O)C3)C2=O)o1 (stereo not drawn) 9.87%
Cc1ccc(/C=C2/SC(=S)N(C3CCCCC3)C2=O)o1 31.8%
O=C1/C(=C\c2ccco2)SC(=S)N1C1CCS(=O)(=O)C1 (stereo not drawn) 22.2%
O=C1/C(=C/c2ccco2)SC(=S)N1C1CCS(=O)(=O)C1 (stereo not drawn) 33.6%
COc1ccc(C2C(C(=O)Nc3ccc(OC)c(OC)c3)c3ccccc3C(=O)N2C)cc1 (stereo not drawn) 5.35%
CCOC(=O)c1ccc(NC(=O)CN2CCN(Cc3ccccc3)CC2)cc1 -0.24%
O=C1NC(=O)/C(=C\c2cn(Cc3ccccc3F)c3ccccc23)N1 8.29%
C/C(=N\NC(=O)Cc1ccc(F)cc1)c1ccc(O)cc1 36.9%
C/C(=N\NC(=O)CCc1c(C)n[nH]c1C)c1ccc([N+](=O)[O-])cc1 3.31%
C/C(Cn1nc([N+](=O)[O-])cc1C)=N\NC(=O)c1ccc(C(C)(C)C)cc1 9.13%
COc1ccc(C(=O)N/N=C(\C)Cn2nc([N+](=O)[O-])cc2C)cc1 8.1%
COc1cc(C(=O)N/N=C(\C)c2ccc(NC(=O)Cc3ccccc3)cc2)ccc1O 37.2%
COc1cc(/C(C)=N/NC(=O)CN2CCN(S(=O)(=O)c3ccc(C)cc3)CC2)ccc1O 20.9%
COc1ccc(-c2noc(Cc3ccccc3OC)n2)cc1 5.97%
CCOc1ccccc1C(=O)NCC(=O)N(C)Cc1cccnc1 0.45%
CC1CCc2cc(F)ccc2N1C(=O)c1cc2nc(-c3ccco3)cc(C(F)(F)F)n2n1 (stereo not drawn) 0.153%
O=c1oc2c(-c3cccc(F)c3)cc(O)cc2s1 6.75%
Cc1ccc(-c2cc(O)cc3sc(=O)oc23)cc1C 9.82%
Cc1cc(NC(=O)CSc2nnc3c(C)cc4ccccc4n23)no1 23.4%
CCc1cccc(C)c1NC(=O)CCCSc1nc2ccccc2s1 3.33%
COc1ccccc1-n1c(CNc2ccc(F)cc2)nnc1SCC(=O)Nc1cc(C)on1 25.1%
CCOc1ccc(NCc2nnc(SCC(=O)Nc3cc(C)on3)n2-c2ccccc2OC)cc1 15.1%
COc1ccc(NCc2nnc(SCC(=O)Nc3ccc(OC)cc3)n2C)cc1 9.42%
COc1ccc(NCc2nnc(SCC(=O)c3ccc(OC)cc3)n2C)cc1 21.2%
CS(=O)(=O)N1CCc2cc(S(=O)(=O)N3CCCCC3)ccc21 11.4%
COc1ccc(C(C)=O)cc1COc1ccc(Cl)cc1Cl 1.32%
Cc1ccc(S(=O)(=O)N(CC(=O)Nc2cccnc2)c2cccc(Br)c2)cc1 14.9%
Oc1ccc(Nc2nnc(-c3ccc(O)cc3)c3ccccc23)cc1 20.3%
Cc1cc(C)nc(Nc2ccc(C(=O)O)cc2)n1 3.63%
Oc1ccc(Nc2nc3ccccc3nc2Nc2ccc(O)cc2)cc1 35%
Cc1cc(C)nc(Nc2ccc(O)cc2)n1 45.6%
O=C(OC1CCCCC1=O)c1cccc(S(=O)(=O)N2CCOCC2)c1 (stereo not drawn) 1.22%
CC(=O)Nc1cccc(-c2csc(NCc3ccco3)n2)c1 13.3%
CCOC(=O)C1=C(C)Nc2nc(C)nn2C1c1cc(OC)ccc1OC (stereo not drawn) 5.76%
Nc1cccc2c3c(oc12)CCCC3 4.56%
O=C(Nc1ccc(-c2ccc3nncn3n2)cc1)C1CCCC1 0.86%
CCC(C)N(C(=O)COC(=O)c1ccccc1SCC(=O)N1CCCC1)C1CCS(=O)(=O)C1 (stereo not drawn) 1.39%
c1ccc(Cn2nnnc2CN2CCN(c3ncccn3)CC2)cc1 0.78%
CCCc1cc(C(N)=O)c(NC(=O)c2cc(C)on2)s1 8.78%
Cc1csc(C(=O)NCC(=O)NNC(=O)c2cccc(Cl)c2)c1 0.72%
CCn1nc(C(=O)Nc2nc3ccc(C)cc3s2)c2ccccc2c1=O 0.39%
COc1cc(/C=N/NC(=O)C2c3ccccc3Oc3ccccc32)ccc1O 13.3%
COc1cc(/C=N/NC(=O)NC2CCCCC2)cc(OC)c1O 31.1%
COc1cc(/C=N/NC(=O)NC23CC4CC(CC(C4)C2)C3)ccc1O 26.5%
COc1cc(/C=N/NC(=O)CC(=O)NC2CCCCC2)ccc1O 26.4%
COc1ccc(C(CNC(=O)c2ccc(S(=O)(=O)Nc3ccc(F)cc3)cc2)N(C)C)cc1 (stereo not drawn) -1%
CC(=O)Nc1ccc(S(=O)(=O)NCCC(=O)OCC(=O)N2CCN(C(=O)c3ccco3)CC2)cc1 2.76%
COc1ccc(OC)c(-c2csc3nnc(SCC(=O)Nc4ccc(NC(C)=O)cc4)n23)c1 3.77%
C=CCC(C(=O)NC(C)c1ccccc1)C(=O)NC(C)c1ccccc1 (stereo not drawn) 0.99%
CCOc1cc(N2C(=O)CC3CS(=O)(=O)CC32)c(OCC)cc1NC(=O)c1ccccc1 (stereo not drawn) -8.08%
CCOc1cc(NC(=O)c2ccccn2)c(OCC)cc1NC(=O)c1ccccc1 8.84%
CCCSc1nnc(N)s1 14.6%
CCN1C(=O)c2ccccc2Sc2ccc(C(=O)NCCC(C)C)cc21 18.1%
CCOC(=O)C1CCCN(S(=O)(=O)Cc2ccc(Cl)cc2)C1 (stereo not drawn) 5.43%
NNC(=O)C(=O)Nc1ccc(Cl)c(Cl)c1 4.78%
Cc1ccc(NC(=O)C(=O)NN)cc1 4.15%
Cc1ccc(N=C2C(=O)Nc3ccc(Br)cc32)cc1 4.2%
COC(=O)CN1C(=O)C(C)(C)Oc2ccc(C(=O)Nc3ccccc3F)cc21 -0.69%
Cc1csc(N/N=C/c2ccc([N+](=O)[O-])cc2)n1 12%
O=[N+]([O-])c1cc(/C=N\Nc2nc(-c3ccccc3)cs2)ccc1O 14.1%
O=C(c1ccc2c(c1)OCCO2)C1CCN(S(=O)(=O)c2ccc(F)cc2)CC1 0.84%
S=c1[nH]nc(-c2cc(-c3ccccc3)n[nH]2)n1/N=C/c1cccs1 10.5%
Cc1nnc(C)n1/N=C/c1cccs1 13.5%
Fc1ccc(-c2n[nH]c(=S)n2/N=C/c2c[nH]c3ccccc23)cc1 1.41%
Cc1cc(C)n(/N=C/c2c[nH]c3ccccc23)c(=O)c1 0.69%
CCCCn1c(O)c(N=NC(=O)c2ccccc2NS(=O)(=O)c2cccs2)c2ccccc21 14.3%
O=c1ccc(S(=O)(=O)N2CCC(Cc3ccccc3)CC2)c[nH]1 7.63%
CN(CCNC(=O)CCNC(=O)Cn1ccc2ccccc2c1=O)Cc1ccccc1 15.1%
Nc1nc(SCc2cccc([N+](=O)[O-])c2)n[nH]1 4.99%
CCn1c(SCC(=O)OC)nnc1-c1ccc(C)cc1 22.5%
C=CCn1c(SCC(=O)c2ccc(OC)cc2)nnc1-c1cc2cccc(OC)c2o1 6.55%
C=CCn1c(SCC(=O)Nc2ccc3c(c2)OCO3)nnc1-c1ccccc1OC 1.62%
CCn1c(SCC(=O)c2ccc(C)cc2)nnc1-c1ccncc1 3.96%
C=CCn1c(SCC(=O)NC2CCCC2)nnc1-c1cccnc1 3.08%
CCn1c(SCC(=O)C(C)(C)C)nnc1-c1ccccc1OC -1.72%
C=CCn1c(SCC(=O)Nc2ccc(C(=O)O)cc2)nnc1-c1cccnc1 8.53%
CCn1c(SCC(=O)O)nnc1-c1ccccc1OC 1.77%
O=C1OCc2cc(NC(=O)C3CCCCC3)ccc21 2.69%
COc1cccc(-c2cc(CC3(O)CCN(CCCc4ccccc4)CC3)on2)c1 8.74%
Cc1ccc(S(=O)(=O)N2CCN(S(=O)(=O)N(C)C)CC2)c(C)c1 3.46%
COc1ccc(-n2c(C)cc(-c3csc(NC(=O)c4ccc(S(=O)(=O)N(C)C)cc4)n3)c2C)cc1 11.5%
Cc1c(CC(=O)NCCCC(=O)O)c(=O)oc2cc3oc4c(c3cc12)CCCC4 10%
CC(C)CCNC(=O)C1CC(=O)N(C2CCCC2)C1 (stereo not drawn) -3.66%
S=C(NCC1CCCO1)Nc1ccc(Cl)c(Cl)c1 (stereo not drawn) 13.5%
Cc1ccc(CCN2CC(C(=O)NCCCN3CCN(C)CC3)CC2=O)cc1 (stereo not drawn) 3.28%
c1ccc(-n2nnnc2-n2nnc3ccccc32)cc1 9.04%
COCCN=C1Sc2nc3ccc(C)cc3cc2CN1Cc1ccco1 19.9%
Cc1cccc2cc3c(nc12)SC(=NCC1CCCO1)N(Cc1ccco1)C3 (stereo not drawn) 26%
Oc1ccc(-c2csc(Nc3ncccn3)n2)cc1 6.13%
Cc1ccnc(Nc2nc(-c3ccc(O)c(O)c3)cs2)c1 32.9%
Cc1ccc(Nc2nc(-c3ccc(F)cc3)cs2)nc1 9.89%
Cc1cccc(Nc2nc(-c3ccc(O)c(O)c3)cs2)n1 30.3%
c1ccc(-c2csc(Nc3ccccn3)n2)cc1 9.23%
c1ccc(-c2csc(Nc3ncccn3)n2)cc1 0.05%
Cc1csc(Nc2cccc3ccccc23)n1 11.9%
Oc1ccc(-c2csc(Nc3ccccn3)n2)cc1 22.2%
